# The list is not random: actives were taken first. Their share in the collection is about 2.3%.
# ATXN viability – reduces viability in counter-screen for ATXN expression inhibitors | S2 cells (HEK-293 line with an ATXN2-luciferase reporter) viability, CellTiter-Fluor protease fluorescence, 24 h | Potency, µM (highest dose often 56.7 µM), usual class: cytotoxic | hit rate 0.49% among 400,000; note: nearly all actives have a fitted effect of over 40% in size
# ATXN2 expr inh – ATXN2 expression inhibition. HEK-293 ATXN2-luciferase reporter, luminescence, 24 h. Potency, µM (doses to about 57 µM), for inactives: top-dose activity change, negative = inhibition, usual class: inhibitors. AID 1745845. hit rate 0.72% among 360,000; note: % is set by controls: 0 for no effect and ±100 for the full control effect; nearly all actives have a fitted effect of over 55% in size
#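 ATXN2-luciferase reporter cells (luciferase flanked by upstream and downstream ATXN2 gene portions) were treated 24 h at 37 °C with compounds at up to 57 uM. SteadyGlo luminescence gave expression; GF-AFC fluorescence gave viability.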
# HepG2 tox – kills HepG2 cells in TGF-b inhibitor counter-screen; Potency, µM (doses to about 46.1 µM), inactives show top-dose activity change, negative = cytotoxicity, most hits filed as cytotoxic; hit rate 0.76% among 410,000; HepG2 CAGA-GFP viability, ATP luminescence, 18 h
#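 HepG2 CAGA-GFP cells (1000/well, DMEM with 1% FBS) received compound, then TGF-beta at 500 pg/mL final, and were incubated 18 hours at 37 degrees C. Viability was read by CellTiter-Glo luminescence. Media-only wells were set as complete cell-killing and DMSO as no toxicity.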
# TGFb inhibitor – blocks TGF-b signaling; AID 588855; hit rate 1.2% among 410,000; HepG2 CAGA-GFP TGF-b/SMAD3 reporter, GFP fluorescence, 18 h; TGF-beta stimulated, 500 pg/mL final; Potency, µM (highest dose often 46.1 µM), for inactives: top-dose activity, negative = inhibition, actives largely listed as inhibitors; note: % is set by controls: 0 for no effect and ±100 for the full control effect; nearly all actives have a fitted effect of over 65% in size
#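 HEPG2 CAGA-GFP reporter cells (1000/well, DMEM with 1% FBS) received compounds, then recombinant TGF-beta at 500 pg/mL final for 18 hours at 37 degrees C. Per-cell GFP summed per well was normalised to unstimulated and stimulated DMSO controls before curve fitting.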
# * = called active by the depositor; i = inactive; ? = inconclusive; / = no result given; ! = not confirmed by another sample. Calls come from the whole dose curve; as a rule, active = well fitted curve in the direction sought with a large enough effect; inconclusive = small, poorly fitted or top-dose-only effect, or another doubt; inactive = no such curve, though single readings can be large; an effect the other way counts as inactive or inconclusive. Potency is the fitted concentration of half-maximal effect.
SMILES,ATXN viability,ATXN2 expr inh,HepG2 tox,TGFb inhibitor
CC[C@@H](C(=O)[C@@H](C)[C@@H](O)[C@H](C)[C@@H]1O[C@@H]([C@@H](CC)C(=O)O)CC[C@@H]1C)[C@H]1O[C@]2(C=C[C@@H](O)[C@]3(CC[C@@](C)([C@H]4CC[C@](O)(CC)[C@H](C)O4)O3)O2)[C@H](C)C[C@@H]1C,5.6µM*,4.5µM*,-20%,?
COc1ccc(-n2nnnc2C(c2cc3ccccc3o2)N2CCC(n3c(=O)[nH]c4ccccc43)CC2)cc1 (stereo not drawn),7.9µM*,7.9µM*,-28%,?
O=c1c2ccccc2nc(-c2ccccc2)n1-n1cccc1,i,-1%,-3%,-10%
C[C@H]([C@H](O)CCC(C)(C)O)[C@H]1CC[C@@]2(O)C3=CC(=O)[C@@H]4C[C@@H](O)[C@@H](O)C[C@]4(C)[C@@H]3CC[C@]12C,/,8%,/,/
Cc1ccc2c(Cl)cc(Cl)c(O)c2n1,?,7.1µM*!,-30%,13µM*
CN(C)C(=O)Oc1c(Cl)cc(Cl)c2cccnc12,i,5%,4%,1%
C[C@H]1CC[C@@H]2[C@@H](C)[C@H]3[C@H](C[C@H]4[C@@H]5CC=C6C[C@@H](O[C@@H]7O[C@H](CO)[C@H](O)[C@H](O[C@@H]8O[C@H](CO)[C@@H](O)[C@H](O)[C@H]8O)[C@H]7O[C@@H]7O[C@@H](C)[C@H](O)[C@@H](O)[C@H]7O)CC[C@]6(C)[C@H]5CC[C@]34C)N2C1,/,?,13µM*,?
ClCCCN1CCN(c2cccc(Cl)c2)CC1,i,0%,/,/
COc1cccc(C(c2nnnn2C2CCCCC2)N2CCC3(CC2)C(=O)NCN3c2ccccc2)c1OC (stereo not drawn),?,?,-3%,22µM*
CC(C)CC1C(=O)N(Cc2cn(CC3CCCCC3)nn2)CCS(=O)(=O)N1Cc1ccc(-c2ccc(F)nc2)cc1 (stereo not drawn),?,?,-18%,-8%
O=c1oc2ccccc2c(O)c1C(CC(O)c1ccc(-c2ccc(Br)cc2)cc1)c1ccccc1 (stereo not drawn),i,9%,/,/
Cc1c(P(=S)(c2ccccc2)c2ccccc2)[n+]2ccccc2n1C/C=C/c1ccccc1,14µM*,?,20µM*,?
CCN(CC)C(=O)c1ccc(NC(=O)c2cccc(C(F)(F)F)c2)cc1,i,-11%,-13%,-13%
Cc1ccccc1[N+](=O)[O-],i,-11%,-10%,2%
COc1cc([N+](=O)[O-])c2nc(C)ccc2c1[N+](=O)[O-],28µM*,-25%,-72%,?
CC1Oc2cc3c(-c4c(O)cc(O)c5c(O)c6c(cc45)OC(C)C(C)C6=O)c(O)cc(O)c3c(O)c2C(=O)C1C (stereo not drawn),?,11µM*,11µM*,14µM*
CC(C)CC(N)c1csc(NC(=O)Nc2ccccc2-c2ccccc2)n1 (stereo not drawn),25µM*,-27%,-97%,?
O=C(COc1ccc2ccccc2c1)N1CCN(Cc2c[nH]c3ccccc23)CC1,?,?,13µM*,?
CC(N)C(=O)NC1C2C(=C(O)CC(O)C2O)C(=O)OC1(C)C(Cl)Cl (stereo not drawn),?,1.5µM*,-4%,?
COc1ccc(C(=O)NCCn2cc(SCc3ccc(C(F)(F)F)cc3)c3ccccc32)cc1OC,i,-24%,-16%,7.1µM*
Cc1occc1C(=O)Nc1cccc(-c2nc(CNC(=O)c3cccc(C#CC(C)(C)O)c3)c(C)o2)c1,32µM*,/,/,/
CCn1cc2nc(SCc3cccc(C(F)(F)F)c3)n(Cc3ccc(OC)cc3)c(=O)c2n1,i,-26%,-28%,?
CC(C)CNC(=O)c1c(N)n(Cc2ccc3c(c2)OCO3)c2nc3ccccc3nc12,i,?,-94%,16µM*
NCC[C@H](O)C(=O)N[C@@H]1C[C@H](N)[C@@H](O[C@H]2O[C@H](CN)[C@@H](O)[C@H](O)[C@H]2N)[C@H](O[C@@H]2O[C@H](CO)[C@@H](O)[C@H]2O)[C@H]1O,i,/,/,/
COc1ccc(C)cc1NC(=O)C1CCN(S(=O)(=O)c2ccc3[nH]c(=O)oc3c2)CC1,i,-3%,-34%,-8%
SMILES,ATXN viability,ATXN2 expr inh,HepG2 tox,TGFb inhibitor
COCCCn1c(N)c(C(=O)OCCOC)c2nc3ccccc3nc21,i,-11%,-3%,-23%
NC(N)=N/N=C/c1ccc(N(c2ccccc2)c2ccccc2)cc1,/,/,7.9µM*,13µM*
[Hg+][c]1ccccc1,/,/,0.56µM*,0.32µM*
COc1ccc(NS(=O)(=O)c2ccc3c(c2)CCCN3C(=O)C2CCC2)cc1OC,?,?,-23%,-13%
Cc1cc([N+](=O)[O-])c2ccccc2[n+]1[O-],/,/,-126%,0.5µM*
COC1C(O)C(C)OC(OC2CCC3(C)C(CCC4C3C(O)CC3(C)C(C5=CC(=O)OC5)CCC43O)C2)C1O (stereo not drawn),?,0.4µM*,-38%,2µM*
C=CCO[C@@H](Cn1ccnc1)c1ccc(Cl)cc1Cl,i,/,/,/
O=C(CCCCl)c1ccc(F)cc1,i,16%,/,/

# Screening data (PubChem)
